Assays:
[1] = biological target: PEG-3 (UniProt Q6IN02); assay: inhibition of PEG-3 promoter-driven reporter – cell-based, HeLa, luciferase, CREF/GAPDH counter-screen panel, dose response (AID 624167); conditions: CREF/GAPDH counter-screens; HeLa PEG-Prom luciferase reporter, overnight, run 1, dose range 1, at 100 µM (top of the series) unless noted
[2] = biological target: PEG-3 (UniProt Q6IN02); assay: as above; conditions: CREF/GAPDH counter-screens; HeLa PEG-Prom luciferase reporter, overnight, run 2, dose range 1, at 100 µM (top of the series) unless noted

Chain of PEG-3 (Q6IN02 whole entry, looked up): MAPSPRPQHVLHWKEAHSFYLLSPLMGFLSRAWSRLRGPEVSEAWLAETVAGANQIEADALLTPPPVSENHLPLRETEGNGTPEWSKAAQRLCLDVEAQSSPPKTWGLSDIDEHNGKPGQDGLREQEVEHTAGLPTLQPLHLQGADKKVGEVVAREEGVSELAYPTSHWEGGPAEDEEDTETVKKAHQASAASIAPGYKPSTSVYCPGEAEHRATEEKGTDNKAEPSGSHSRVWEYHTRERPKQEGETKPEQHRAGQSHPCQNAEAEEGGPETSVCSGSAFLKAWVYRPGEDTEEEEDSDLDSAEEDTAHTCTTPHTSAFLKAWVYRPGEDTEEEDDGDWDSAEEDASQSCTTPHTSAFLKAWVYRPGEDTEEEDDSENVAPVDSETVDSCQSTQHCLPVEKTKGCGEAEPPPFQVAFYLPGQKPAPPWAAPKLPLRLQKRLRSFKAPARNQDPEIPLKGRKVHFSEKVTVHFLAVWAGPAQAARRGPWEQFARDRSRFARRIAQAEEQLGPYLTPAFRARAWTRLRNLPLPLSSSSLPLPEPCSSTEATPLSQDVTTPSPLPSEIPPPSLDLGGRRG

Row | Structure (SMILES) | inhibition [1] [%] | inhibition [2] [%]
1 | CC(C)c1ccc(/C=N/Nc2ccc(C(=O)O)cc2)cc1 | 89.9 | 84
2 | Cc1nc(N2CCN(c3ccccc3O)CC2)c2c(-c3ccccc3)csc2n1 | 94.8 | 94
3 | Cc1nc(N2CCN(c3ccccn3)CC2)c2c(C)c(C(=O)Nc3ccccc3F)sc2n1 | 53.1 | 34.9
4 | COc1ccc(Nc2oc(COc3ccccc3OC)nc2C#N)cc1 | 69.9 | 88.5
5 | Cc1ccc(-c2nc(C(Cl)Cl)c3ccccc3n2)cc1 | 96.2 | 97.4
6 | COc1ccc(C[C@H]2CN3C(=NC[C@@H]3Cc3ccc(O)cc3)N2C[C@H](C)NC(=O)c2ccc(C)c(Br)c2)cc1 | 102 | 102
7 | COc1ccc(/C=C/C(=O)c2ccc3c(c2)OCCO3)cc1[N+](=O)[O-] | 97.9 | 99
8 | Cc1cccc(N2CCN(C(=O)C3CCN(c4ncnc5c4nc4n5CCCCC4)CC3)CC2)c1C | 101 | 90.7
9 | Cc1cc(/C=c2/sc3nc4ccccc4n3c2=O)c(C)n1-c1ccccn1 | 84.1 | 84.5
10 | COc1ccc2nc3n(c(=O)c2c1)-c1cc2ccccc2cc1C(=O)NC3Cc1ccc(O)cc1 (stereo not drawn) | 86.9 | 98.8
11 | COc1ccc(-c2cc(C(F)F)n3ncc(C(=O)n4ccnc4C)c3n2)cc1 | 99.6 | 101
12 | O=C(CCN1C(=O)/C(=C/c2ccc(F)cc2)SC1=S)N[C@@H](CO)Cc1ccccc1 | 36.9 | 72
13 | CCN(CC)CCCCNc1ncc2cc(-c3cc(OC)cc(OC)c3)c(NC(=O)NC(C)(C)C)nc2n1 | 97.1 | 101
14 | COc1ccc2sc3cccc(NCCN(C)C)c3c(=O)c2c1 | 98 | 99.2

— PubChem BioAssay
